According to PubChem BioAssay (EPA / NIEHS):
Inconclusive results are not listed. Some structures have more than one record in an assay (separate samples or runs), and their calls can disagree. Activity calls are given as the source filed them. How the source made its calls: active means hit-call score of the fitted dose curve at least 0.9, where 1 is the maximum; inconclusive means response in the unintended direction; inactive means score below 0.9.

molecular target: chimpanzee Androgen Receptor (AR), AR (gene 747460) (UniProt O97775); experiment: NVS_NR_cAR: NovaScreen (NVS) Nuclear Receptor Binding Assay for chimpanzee Androgen Receptor (AR) (AID 2283346);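 further: radioligand displacement from AR measured by scintillation counting in a cell-free assay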
Sequence (O97775 whole entry, looked up): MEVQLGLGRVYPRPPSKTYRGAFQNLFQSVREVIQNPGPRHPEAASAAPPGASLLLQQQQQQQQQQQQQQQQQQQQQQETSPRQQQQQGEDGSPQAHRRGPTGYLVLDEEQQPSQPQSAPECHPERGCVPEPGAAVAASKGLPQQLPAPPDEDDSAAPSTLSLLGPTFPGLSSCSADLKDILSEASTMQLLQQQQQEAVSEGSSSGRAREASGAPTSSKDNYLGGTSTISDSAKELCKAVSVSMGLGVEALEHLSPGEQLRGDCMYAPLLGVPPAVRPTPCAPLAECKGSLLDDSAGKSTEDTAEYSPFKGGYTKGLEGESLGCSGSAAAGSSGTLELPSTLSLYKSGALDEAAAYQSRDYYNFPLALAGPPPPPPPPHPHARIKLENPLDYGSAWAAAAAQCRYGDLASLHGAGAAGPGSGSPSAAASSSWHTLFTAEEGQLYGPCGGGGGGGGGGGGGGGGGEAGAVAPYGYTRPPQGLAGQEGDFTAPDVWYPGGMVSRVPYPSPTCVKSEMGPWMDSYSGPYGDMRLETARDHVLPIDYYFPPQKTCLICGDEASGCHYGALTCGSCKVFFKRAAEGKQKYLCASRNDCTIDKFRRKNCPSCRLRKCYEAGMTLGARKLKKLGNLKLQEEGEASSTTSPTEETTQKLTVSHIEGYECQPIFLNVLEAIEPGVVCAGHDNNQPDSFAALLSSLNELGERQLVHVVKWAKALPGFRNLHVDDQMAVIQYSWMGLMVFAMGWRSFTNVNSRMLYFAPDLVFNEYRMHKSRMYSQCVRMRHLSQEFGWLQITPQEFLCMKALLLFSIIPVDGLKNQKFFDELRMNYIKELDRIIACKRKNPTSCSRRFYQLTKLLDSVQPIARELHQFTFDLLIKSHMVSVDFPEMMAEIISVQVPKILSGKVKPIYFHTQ
Outline: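 Cell-free radioligand displacement using receptor protein extracted from Sf9/Sf21 cells; bound radioligand measured by scintillation counting 72 hours after chemical dosing. Loss of signal versus DMSO baseline indicates binding; primary screen single-concentration in duplicate at 25 uM, actives followed in concentration series.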

Which AC50 does the source give for `O=C(O)c1cccc(C[C@@H]2COc3ccc(OCc4nc5cc(F)ccc5s4)cc3[C@@H]2O)c1` here?
The AC50 was 20.8 µM (active).

How did the AC50 turn out when `C=CCc1cc(S(=O)(=O)c2ccc(O)c(CC=C)c2)ccc1O` was run?
The AC50 was 33.1 µM (active).

For `c1ccc(C(O[C@@H]2CCCN(CCc3ccc4c(c3)OCO4)C2)c2ccccc2)cc1`, which outcome is on record?
Its outcome is “inactive”.

With `C[C@]12C=CC(=O)C=C1CC[C@H]1[C@@H]3C[C@@H](O)[C@](O)(C(=O)CO)[C@@]3(C)C[C@H](O)[C@@]12F` as the compound, how does the AC50 read?
Its AC50 is 32.6 µM (active).

molecular target: Estrogen receptor (Homo sapiens) (UniProt P03372); experiment: NVS_NR_hER: NovaScreen (NVS) Nuclear Receptor Binding Assay for human Estrogen Receptor (ER) (AID 2283348)
Sequence (P03372 whole entry, looked up): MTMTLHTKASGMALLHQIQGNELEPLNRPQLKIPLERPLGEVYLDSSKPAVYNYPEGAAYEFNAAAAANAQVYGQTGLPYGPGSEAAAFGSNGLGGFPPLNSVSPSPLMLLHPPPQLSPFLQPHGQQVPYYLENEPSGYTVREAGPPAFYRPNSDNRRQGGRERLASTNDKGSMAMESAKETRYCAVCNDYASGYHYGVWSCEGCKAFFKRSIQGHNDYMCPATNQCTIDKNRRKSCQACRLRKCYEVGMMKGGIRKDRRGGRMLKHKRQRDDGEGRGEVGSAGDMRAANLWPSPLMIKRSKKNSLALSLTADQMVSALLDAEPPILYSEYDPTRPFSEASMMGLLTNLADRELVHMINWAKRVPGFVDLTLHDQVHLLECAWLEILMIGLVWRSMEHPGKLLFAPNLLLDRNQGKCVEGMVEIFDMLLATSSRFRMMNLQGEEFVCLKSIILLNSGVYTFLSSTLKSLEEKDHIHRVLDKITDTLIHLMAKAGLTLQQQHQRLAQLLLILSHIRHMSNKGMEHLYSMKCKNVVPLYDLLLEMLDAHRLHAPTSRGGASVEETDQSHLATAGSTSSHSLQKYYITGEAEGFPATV
Outline: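 Cell-free radioligand binding with protein extracted from MCF7 cells; scintillation counting 18 hours after dosing. Loss of signal versus DMSO baseline read as displacement; primary single-concentration screen at 25 uM in duplicate, actives retested in concentration series.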

For `CCCCC(CC)C(=O)OCCOCCOCCOC(=O)C(CC)CCCC` (stereo unspecified), which outcome is on record?
Its outcome is “inactive”.

With `CCc1ccc(O)c(C(C)(C)C)c1` as the compound, how does the outcome read?
The outcome was “inactive”.

Which AC50 does the source give for `C=CCc1cc(S(=O)(=O)c2ccc(O)c(CC=C)c2)ccc1O` here?
Its AC50 is 12.5 µM (active).

And the outcome?
The outcome was “inactive”.

Which outcome does the source give for `COc1cc(C(C)C)c2c(c1)S(=O)(=O)N(COc1cc(=O)n3cccc(OCCN4CCCCC4)c3n1)C2=O` here?
Its outcome is “inactive”.

How did the outcome turn out when `CC(C)C(=O)Nc1ccc([N+](=O)[O-])c(C(F)(F)F)c1` was run?
The outcome was “inactive”.

Which outcome does the source give for `c1ccc(C(O[C@@H]2CCCN(CCc3ccc4c(c3)OCO4)C2)c2ccccc2)cc1` here?
The outcome was “inactive”.

`C[C@]12C=CC(=O)C=C1CC[C@H]1[C@@H]3C[C@@H](O)[C@](O)(C(=O)CO)[C@@]3(C)C[C@H](O)[C@@]12F` was tested. Which AC50 did it give?
Its AC50 is 38.3 µM (active).

How did the AC50 turn out when `OCC(CO)(CO)CO` was run?
Its AC50 is 3.49 µM (active).

`CCN(CC)C(=S)SSC(=S)N(CC)CC` was tested. Which outcome did it give?
Its outcome is “inactive”.

For `COS(C)(=O)=O`, which outcome is on record?
The outcome was “inactive”.

With `OC[C@H]1O[C@@H]2O[C@H]3[C@H](O)[C@@H](O)[C@@H](O[C@H]4[C@H](O)[C@@H](O)[C@@H](O[C@H]5[C@H](O)[C@@H](O)[C@@H](O[C@H]6[C@H](O)[C@@H](O)[C@@H](O[C@H]7[C@H](O)[C@@H](O)[C@@H](O[C@H]1[C@H](O)[C@H]2O)O[C@@H]7CO)O[C@@H]6CO)O[C@@H]5CO)O[C@@H]4CO)O[C@@H]3CO` as the compound, how does the AC50 read?
Its AC50 is 0.472 µM (active).
